Sampled rows, rich in hits. Any-hit rate of the full collection: about 6.9%.
Giardia kill – Small Molecules that selectively kill Giardia lamblia: qHTS; activity change, % at 7.66 µM, hits read low; Giardia lamblia trophozoite viability; 0.15% of 340,000 active; in the data active = activity change below about -80%; inconclusive = between about -30% and that limit;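 also: parasites exposed to compound for two days anaerobically before the ATP read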
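Killing of trophozoites was scored by loss of ATP luminescence after a 48 hrs anaerobic exposure to compounds at 37 deg C, using 100 cells per well.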
MCF10A rereplic – A quantitative high throughput screen for small molecules that induce DNA re-replication in MCF 10a normal breast cells; MCF 10A DNA re-replication, Hoechst nuclear intensity, 48 h; Potency, µM (highest dose often 46.1 µM), actives largely listed as activators; 2.9% of 350,000 active; AID 624296, 2012; also: nearly all actives have a fitted effect of over 50% in size
S-ASM inh – Inhibitors of Secretory Acid Sphingomyelinase (S-ASM): qHTS. Sphingomyelin phosphodiesterase (Homo sapiens), P17405. placental ASM, HMU-PC fluorogenic substrate, 60 min. Potency, µM (series often up to 57.5 µM), actives largely listed as inhibitors. 0.006% of 340,000 active. AID 504937, 2011
Target sequence (P17405 47-631 limits assumed): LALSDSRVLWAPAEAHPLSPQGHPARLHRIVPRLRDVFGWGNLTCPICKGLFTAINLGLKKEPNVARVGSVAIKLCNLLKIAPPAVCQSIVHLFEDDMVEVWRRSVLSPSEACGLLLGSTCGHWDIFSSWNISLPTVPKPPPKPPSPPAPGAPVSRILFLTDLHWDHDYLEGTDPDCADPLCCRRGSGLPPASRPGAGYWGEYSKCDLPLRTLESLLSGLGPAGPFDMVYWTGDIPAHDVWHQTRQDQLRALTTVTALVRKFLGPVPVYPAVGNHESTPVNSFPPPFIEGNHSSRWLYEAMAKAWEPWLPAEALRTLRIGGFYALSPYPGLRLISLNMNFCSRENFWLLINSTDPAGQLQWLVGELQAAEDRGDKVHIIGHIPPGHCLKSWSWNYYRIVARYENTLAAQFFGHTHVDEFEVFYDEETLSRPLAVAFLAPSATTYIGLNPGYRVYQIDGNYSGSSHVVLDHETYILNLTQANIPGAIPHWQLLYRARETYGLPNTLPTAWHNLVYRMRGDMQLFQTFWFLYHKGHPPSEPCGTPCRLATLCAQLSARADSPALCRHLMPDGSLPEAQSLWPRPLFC
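Fluorescence read-out (Ex 386 nm, Em 447 nm) after stopping the reaction at pH 10. Enzyme: ASM from human placenta; substrate HMU-PC0, 9 uM final; 60 min, 37 °C. Compound preincubation 10 min, ambient temperature.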
SW480 rereplic – A quantitative high throughput screen for small molecules that induce DNA re-replication in SW480 colon adenocarcinoma cells; SW480 DNA re-replication, Hoechst DNA content imaging, 48 h; Potency, µM (titrated, usually from 46.1 µM), usual class: activators; AID 624297, 2012; 1.8% of 340,000 active; also: nearly all actives have a fitted effect of over 55% in size
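Per well, 250 cells were exposed to pinned compound for 48 hr. Nuclear DNA was visualised with Hoechst (40 min, 37 C) and total object intensity recorded by fluorescence scanning.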
KB-V1 cytotox – qHTS assay for MDR1-selective chemotherapeutics: Primary screen using the drug-selected MDR subline cells KB-V1. KB-V1 MDR cells viability, CellTiter-Glo, 72 h. Potency, µM (highest dose often 46.1 µM), usual class: cytotoxic. 3.4% of 400,000 active. AID 1347076, 2019; also: nearly all actives have a fitted effect of over 60% in size
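Readout: CellTiter-Glo luminescence, 10 min after addition. Cells: KB-V1 MDR subline, 72 h at 37 degrees C with compound. Analysis: corrected, normalized data fitted to concentration-effect curves.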
KB-3-1 cytotox – qHTS assay for MDR1-selective chemotherapeutics: Primary screen using the parental adenocarcinoma cell KB-3-1 | 1.4% of 400,000 active | Potency, µM (titrated, usually from 46.1 µM), most hits filed as cytotoxic | AID 1347075, 2019 | KB-3-1 viability, CellTiter-Glo ATP luminescence, 72 h; also: nearly all actives have a fitted effect of over 60% in size
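Viability of parental KB-3-1 cells, measured by CellTiter-Glo luminescence, followed a 72 h incubation at 37 °C with pinned compounds in phenol-red-free DMEM containing 10% FBS.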
A number is an active result; i = inactive; ? = inconclusive; nt = no result shown; ! = not active in a repeat. Unless noted, calls follow the shape of the dose curve; as a rule, active = well fitted curve in the direction sought with a large enough effect; inconclusive = small, poorly fitted or top-dose-only effect, or another doubt; inactive = no such curve, though single readings can be large; an effect the other way counts as inactive or inconclusive.

SMILES	Giardia kill	MCF10A rereplic	S-ASM inh	SW480 rereplic	KB-V1 cytotox	KB-3-1 cytotox
Cc1ccc2nc3ccc(N4CCCC4)nn3c(=O)c2c1	i	i	i	i	?	i
Cc1ccc(C(=O)C[n+]2ccc(Cc3ccccc3)cc2)cc1	i	i	i	i	i	4.6µM
Cc1sc(NC(=O)C2c3ccccc3Oc3ccccc32)c(C(=O)OC(C)C)c1C	nt	nt	nt	nt	i	i
OC(C[n+]1c(Cl)ccc2ccccc21)c1ccccc1 (configuration not stated)	nt	nt	nt	nt	?	i
COc1cc2c(cc1OC)C(c1cc(C)ccc1C)CC(=O)N2 (configuration not stated)	i	0.651µM	i	i	?	i
Cc1ccc(/C(C#N)=C\c2ccc(N3CCOCC3)o2)cc1	i	i	i	i	i	i
N#CC1CC(c2ccc([N+](=O)[O-])cc2)=NN1c1ccc([N+](=O)[O-])cc1 (configuration not stated)	i	6.5µM	i	?	?	i
CCCCC(=Nc1ccccc1OC)C1=C(O)CC(c2ccccc2)CC1=O (configuration not stated)	i	i	i	i	i	i
O=C(Nc1ccc(N2CCOCC2)cc1)Nc1ccc(Cl)c(Cl)c1	i	i	i	i	18.4µM	?
Cc1ccc2c(c1)C(=O)C(=O)N2Cc1ccccc1	i	?	i	?	i	?
O=C(NC(NC(=S)Nc1c(Cl)cccc1Cl)C(Cl)(Cl)Cl)c1cccc([N+](=O)[O-])c1 (configuration not stated)	i	6.51µM	i	?	?	?
Cc1oc(-c2ccc(Cl)cc2)nc1CN1CCC(C(=O)NCCCN2CCOCC2)CC1	i	i	i	?	i	i
O=C(NC1CCCCCC1)c1cc(S(=O)(=O)N2CCOCC2)ccc1N1CCCCC1	i	i	i	i	8.2µM	?
COc1ccc(C(C#N)=Cc2ccccc2OC)cc1	nt	nt	nt	nt	8.2µM	16.4µM
Cc1cn2c(=O)cc(COC(=O)COc3ccccc3C)nc2s1	nt	nt	nt	nt	i	i
O=C1C2C3C=CC(CO)(O3)C2C(=O)N1c1ccccc1-c1ccccc1 (configuration not stated)	i	7.3µM	i	10µM	i	i
CC(=O)Oc1ccc2cc(-c3nc4c(s3)CCc3ccccc3-4)c(=O)oc2c1	i	nt	nt	nt	i	?
COc1ccccc1-n1cnc2cc(NS(=O)(=O)c3ccc(Br)cc3)ccc21	i	?	i	i	12µM	i
CCOC(=O)c1c(C)[nH]c(C(=O)COC(=O)C2CC(=O)N(Cc3ccccc3)C2)c1C (configuration not stated)	i	i	i	i	3.3µM	i
CCN(c1ccccc1)S(=O)(=O)c1cc(C(=O)Nc2cccc(Cl)c2)ccc1F	i	?	i	?	21µM	?
Cc1ccc(S(=O)(=O)Nc2ccc(-c3csc(-c4ccccc4)n3)cc2)cc1	i	12µM	i	?	?	i
O=c1cc(Cc2nnc(SCc3ccccc3)n2-c2ccc(Cl)cc2)[nH]c(=O)[nH]1	i	i	i	i	i	i
CCOC(=O)C(CC)/C(C)=N\NC(=O)c1ccccc1O (configuration not stated)	i	?	i	?	2.1µM	?
CCOC(=O)c1sc2nc(C3CC3)cc(-c3ccc(F)cc3)c2c1N	i	?	i	18µM	15µM	i
COc1ccc(CCn2c(NN)nc3c2c(=O)[nH]c(=O)n3C)cc1	i	?	i	15µM	?	13µM
Cc1ccnc(NC(=O)N2CCN(c3cccc(C(F)(F)F)c3)CC2)c1	nt	nt	nt	nt	?	i
NC(=O)c1cc2cc(Br)ccc2o/c1=N/NC(=O)c1cccc(F)c1	i	i	i	?	i	i
Cc1nc2ccc(NS(=O)(=O)c3ccc(F)cc3F)cc2s1	i	i	i	i	4.11µM	?
Cc1cc2oc(C(=O)Nc3c(C(=O)Nc4ccccc4)oc4ccccc34)cc(=O)c2cc1C	nt	nt	nt	nt	i	i
CCCCCN(C(=O)CCC(=O)OCc1ccc(C(C)(C)C)cc1)c1c(N)n(CCCC)c(=O)[nH]c1=O	i	21µM	i	i	i	i

Screens: PubChem, National Center for Advancing Translational Sciences (NCATS)
